Assay outcomes as filed in PubChem.
Most compounds without a hit are left out; they make up all but 1.4% or so of the library.
NS1 function inh = blocks influenza NS1 protein function | Potency, µM (series often up to 46.1 µM) | actives 0.4% (n = 270,000); also: actives are rising curves; nearly all actives have a fitted effect of over 50% in size
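In this qHTS, NS1 from influenza A is expressed in budding yeast, where it slows growth. Cells are switched from glucose to 2% galactose medium (pH 6.0, -URA), treated with compound, and growth recovery is read at OD600.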
AmpC no deterg = blocks E. coli AmpC beta-lactamase in detergent-free assay; P00811; AmpC nitrocefin hydrolysis, absorbance 480 nm, 0.0001% Triton; Potency, µM (series often up to 57.1 µM), hits mostly inhibitors; actives 0.52% (n = 330,000); AID 485341; active = well fitted curve in the direction sought with a large enough effect; inconclusive = small, poorly fitted or top-dose-only effect, or another doubt; inactive = no such curve, though single readings can be large; an effect the other way counts as inactive or inconclusive; also: nearly all actives have a fitted effect of over 20% in size
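20 mM phosphate pH 7.0 + 0.01% (detergent screen) or 0.0001% Triton X-100; 5.3 nM AmpC reagent; cpd preinc 15 min RT; nitrocefin (800 uM stock) to start; A480 q20 s × 4 min; Activity was normalised to no-enzyme and no-compound control wells.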
FBPA Giardia inh = inhibitors of Giardia lamblia fructose-1,6-bisphosphate aldolase | A8B2U2 | purified Giardia FBPA | Potency, µM (titrated, usually from 59.6 µM), hits mostly inhibitors | actives 0.71% (n = 290,000) | AID 2451; active = well fitted curve in the direction sought with a large enough effect; inconclusive = small, poorly fitted or top-dose-only effect, or another doubt; inactive = no such curve, though single readings can be large; an effect the other way counts as inactive or inconclusive; also: nearly all actives have a fitted effect of over 55% in size
Target sequence (A8B2U2 whole entry, looked up): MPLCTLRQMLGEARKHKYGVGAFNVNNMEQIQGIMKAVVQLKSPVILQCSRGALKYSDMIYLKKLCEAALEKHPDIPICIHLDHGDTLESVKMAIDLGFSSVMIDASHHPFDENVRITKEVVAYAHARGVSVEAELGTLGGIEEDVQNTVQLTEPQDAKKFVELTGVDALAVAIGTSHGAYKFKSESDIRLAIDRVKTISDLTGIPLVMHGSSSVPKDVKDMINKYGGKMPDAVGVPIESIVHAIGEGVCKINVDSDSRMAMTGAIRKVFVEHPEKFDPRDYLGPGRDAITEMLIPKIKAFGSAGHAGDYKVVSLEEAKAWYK
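40 nM FBPA preincubated 10 min at RT with compound (up to 57.5 uM final), then substrate plus GAPDH/TPI/NAD/arsenate coupling and diaphorase/resazurin added. Fluorescence read after 20 min at RT, 525/598 nm.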
SARS PLpro yeast = inhibitors of SARS-CoV papain-like protease in yeast. S. cerevisiae expressing SARS-CoV PLpro, growth rescue. AID 485353. Potency, µM (top dose mostly 32.9 µM), actives largely listed as activators. actives 0.19% (n = 330,000); also: nearly all actives have a fitted effect of over 55% in size
AmpC inh detg = AmpC beta-lactamase inhibition with detergent present; P00811; AmpC hydrolysis of nitrocefin, absorbance 480 nm, 0.01% Triton; Potency, µM (titrated, usually from 114 µM), hits mostly inhibitors; actives 0.041% (n = 370,000); AID 485294; active = well fitted curve in the direction sought with a large enough effect; inconclusive = small, poorly fitted or top-dose-only effect, or another doubt; inactive = no such curve, though single readings can be large; an effect the other way counts as inactive or inconclusive; also: nearly all actives have a fitted effect of over 25% in size
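AmpC (5.3 nM in the dispensed reagent) in 20 mM phosphate pH 7.0 with 0.01% (detergent screen) or 0.0001% Triton X-100 was preincubated with compounds for 15 min at room temperature. Nitrocefin was then added from an 800 uM solution, and hydrolysis was followed at 480 nm.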
NS1 inh valid = validation of influenza NS1 protein function inhibitors. AID 492980. 1,400 tested, under 10 active. shares compounds with NS1 function inh. influenza NS1 function cell assay, 15-point titration. activity change, negative = inhibition, % at 32.9 µM
PR8 titer = influenza virus titer reduction, NS1 project; shares compounds with NS1 function inh; MDCK infected influenza A/PR/8/34, virus titer TCID50; hits give low values; virus titer (log TCID50), log10 TCID50 at 5 µM; actives 30% (n = 95); call rule not given here
Hits are given with their value; . = inactive; ? = inconclusive; / = no result given; [ ] = remark or other dose. Unless noted, calls follow the shape of the full dose curve.

SMILES	NS1 function inh	AmpC no deterg	FBPA Giardia inh	SARS PLpro yeast	AmpC inh detg	NS1 inh valid	others
O=C(CSc1cn(CC(=O)N2CCOCC2)c2ccccc12)N1CCOCC1	?	.	.	.	.	.
CC(/C=C/c1ccc(N(C)C)cc1)=N\N=C1\NC(=O)CC(C(=O)Nc2ccccc2)S1 (stereo not given)	7.9µM	.	.	.	.	.
CC(=O)Nc1nc(C)c(-c2csc(Nc3ccc(O)cc3)n2)s1	3.16µM	?	.	.	.	.
Cc1ccc2c(C)nc(Nc3nc(CSc4nnnn4-c4ccccc4)cc(=O)[nH]3)nc2c1	14µM	.	.	.	.	.
O=C(CSc1nnnn1Cc1ccccc1)c1ccc(F)cc1	7.9µM	.	.	.	.	.
CCC(=O)Nc1ccccc1	.	.	.	.	.	/
COc1ccc(C2/C=C\CN(S(=O)(=O)c3ccc4ccccc4c3)CC(=O)N2Cc2ccc(F)cc2)cc1 (stereo not given)	2.8µM	.	.	.	.	.	PR8 titer=.
C=CC[C@H](CC(=O)NCCO)C(=O)N[C@H](COC(=O)[C@@H](CC=C)Cc1ccc(F)cc1)C(C)(C)C	/	.	/	.	/	/
Cc1cccc(OCc2nnc(SCC(=O)N3c4ccccc4CCc4ccccc43)o2)c1	12.6µM	.	.	.	.	.	PR8 titer=.
O=C1CN(S(=O)(=O)c2cc(Cl)ccc2Cl)c2ccccc2N1	.	.	.	.	.	/
COc1ccc(S(=O)(=O)N2CCOC2CNC(=O)C(=O)NCCc2c[nH]c3ccccc23)cc1C (stereo not given)	14µM	.	.	.	.	.
COc1cccc(NC(=S)Nc2ccc(F)cc2)c1	.	.	.	.	.	/
Cc1ccc2nc(/C(C#N)=C/c3cccc(Br)c3)[nH]c2c1	/	/	/	/	.	/
Cc1cc(-c2ccc(NC(=O)[C@@H]3CCCC[C@@H]3C(=O)O)c(C)c2)ccc1NC(=O)[C@@H]1CCCC[C@@H]1C(=O)O	4µM	.	.	.	.	?
COC(=O)CCCNC(=O)CN1CC(c2ccccc2)CC1=O (stereo not given)	?	.	.	.	?	.
CCN(C(=O)COC(=O)c1cc(=O)[nH]c2ccccc12)C1CCS(=O)(=O)C1 (stereo not given)	.	.	.	.	.	/
O=C(C[n+]1cccc(C(=O)Nc2ccccc2)c1)c1ccc([N+](=O)[O-])cc1	2.51µM	.	.	.	.	.	PR8 titer=.
CCOC(=O)N1CCN(C(=O)c2ccccc2NC(=O)c2ccccc2Cl)CC1	.	.	.	.	.	/
COc1ccc(Br)c(/C=N/NC(=O)COc2ccc(-c3ccccc3)cc2)c1	?	/	.	/	.	.
CN(C)c1ccc(NC(=O)Cn2cc3c(n2)CCCC3)cc1	10µM	.	.	.	?	.
OCCC1CN(CC#Cc2ccccc2)CCN1Cc1ccccc1F (stereo not given)	.	.	.	.	.	/
O=C(N/N=C/c1cc(Br)ccc1O)C(=O)Nc1ccccc1OC(F)(F)C(F)F	.	.	.	.	.	/
Cc1cc(C)cc(NC(=O)CSc2nnc(-c3ccccc3C)o2)c1	?	.	.	.	.	.
CCC(C)c1c(O)nc(SCC(=O)c2ccccc2)[nH]c1=O (stereo not given)	4.5µM	.	.	.	.	.
CCCn1c(C)nc2c(c1=O)c1nc3ccccc3nc1n2CCC1=CCCCC1	2µM	.	.	.	.	?
CCc1nnc(NC(=O)COc2ccc(N(C)S(=O)(=O)c3ccc(C)cc3)cc2)s1	/	.	.	.	.	/
COC(=O)C(O)(CC(=O)Nc1ccc(C)c(F)c1)C(F)(F)F (stereo not given)	.	.	.	.	?	/
O=C(COC(=O)c1cccc(S(=O)(=O)N2CCOCC2)c1)Nc1nc(-c2ccccc2Cl)cs1	11µM	.	/	.	.	?
CC(=O)Nc1nc(C)c(-c2csc(Nc3cccc(C(C)=O)c3)n2)s1	.	.	.	.	.	/
